55 compounds from ChEMBL document CHEMBL4513216, “Probing the Open Global Health Chemical Diversity Library for Multistage-Active Starting Points for Next-Generation Antimalarials” (ACS Infect Dis, 2020) can be followed below.

Molecules are shown by their SMILES. The whole screen tested about 69,000 compounds, of which about 8,600 (12%) showed an effect of 50% or more. This is one part of a sample in which strong results are shown more often than they occur.

For this experiment, the system named is Plasmodium berghei. The experiment can be described thus: Screen against P. berghei liver stage (PbLuc), transformed with Luciferase, at 10uM. In kind it is functional, HepG2. The conditions noted are these: tested at 10 uM.
In the case of `COc1cc(C(=O)Nc2nc(C)no2)ccc1OC1CCCC1`, the INHIBITION is recorded as 29.7%.

Turning to `Cc1nc(CN2CCN3C[C@H](Oc4cncnc4)C[C@H]3C2)cs1`, the INHIBITION came out at 88.3%.

On to `COc1cccc(S(=O)(=O)N2C[C@H](OC)[C@]3(CCCO3)C2)c1`, for which the INHIBITION is 28.5%. On to `OCc1cn([C@@H]2c3ccccc3C3(CCNCC3)[C@H]2O)nn1`, for which the INHIBITION amounted to -76.9%. For `CCOC(=O)N1CCN(c2nc(NC3CC3)c3ccccc3n2)CC1`, the INHIBITION is recorded as 52.3%. As to `COC(=O)CCNC(=O)c1ccc(OCc2ccccc2)nc1`, the INHIBITION is reported as -8.91%. Regarding `O=C(NC1CC1)N1C[C@@H]2CCN(C(=O)c3cscn3)[C@@H]2C1`, the INHIBITION worked out at -1.28%. Consider `O=C(O)[C@@H]1CN(C(=O)CN2CCCCCC2)C[C@H]1c1ccccc1`, for which the INHIBITION was -6.21%. `CSc1nc(N)cc(N2C[C@H]3CC[C@@H](C2)N(Cc2cscn2)C3=O)n1`: the INHIBITION is 9.4%. Turning to `O=C(CN1CCCC1)N1CCCC1c1nc(O)cc(-c2ccccn2)n1` (stereo not given), the INHIBITION stood at -1.85%. Then `NC(=O)CN1CC[C@@]2(O)CCCC[C@H]2[C@@H]1c1ccc2c(c1)OCO2`, with 17.6%. Regarding `CC(=O)N1CC[C@H]2[C@H](C[C@@H](Cn3cncn3)N2c2nccs2)C1`, the INHIBITION is given as 85.4%.

In the case of `O=C(Nc1ccccc1Cn1cccn1)N1CCC(N2CCCC2)C1` (stereo not given), the INHIBITION is 5.42%. Take `Cc1ccc(CN2Cc3nnn(C)c3C(COCCN(C)C)C2)s1` (stereo not given): the INHIBITION is 10%. As for `CC(C)c1noc(-c2ccc(N(C)C3CCOCC3)nc2)n1`, the INHIBITION was -61.1%. For the compound `CC(CN1CCOCC1)NC(=O)NCCc1ccc(Cl)s1` (stereo not given), the INHIBITION is 53.4%. Regarding `Cc1c(NC(=O)CN2CCN(C3CCCC3)C(=O)C2)cnn1C`, the INHIBITION came out at 7.85%. Then `COc1cc(CNCCc2cc(F)cc3c2OCOC3)cc(OC)c1`, with 26.6%; and `CC(C)c1nnc2n1CCN(C(=O)c1ccc(N(C)C)nn1)C2`, with 4.71%; and `c1ccc(-n2ccc(CN3CCCC3Cn3cncn3)n2)cc1` (stereo not given), with 9.64%. `Cc1csc(CN2CCC[C@]3(C[C@@H](Oc4ccccn4)CO3)C2)n1`: the INHIBITION is 64.4%. On to `c1ccc(-c2nnn3c2COC(CNCC2CC2)C3)cc1` (stereo not given), for which the INHIBITION is given as 42.7%. Then `CCc1ncc2c(n1)CN(CC1CCCCO1)CC2` (stereo not given), with 9.35%; and `O=C(c1cc[nH]n1)N1CCCC1c1cncc(CN2CCOCC2)n1` (stereo not given), with 11.8%; and `Cc1nnc(NC(=O)CN2CCCC2c2noc(C(C)C)n2)s1` (stereo not given), with -36.1%. `Cn1cccc1C(=O)N1C[C@@H](OCc2cccnc2)[C@H]2OCCC[C@H]21`: the INHIBITION was determined as 41.3%. Take `O=S1(=O)c2ccccc2OCC2(CCN(CCO)CC2)CN1CC1CC1`: the INHIBITION is -8.94%. Then `Cc1cc(C)nc(N2CCC(c3c(C(N)=O)sc4ccccc34)C2)n1` (stereo not given), with -14.2%. As to `Cc1noc(C)c1S(=O)(=O)NCC(O)c1ccc2c(c1)CCO2` (stereo not given), the INHIBITION is given as 42.3%. As to `Cc1nc(O)c2c(n1)CCN(Cc1cc(C)sc1C)CC2`, the INHIBITION was 60.1%.

Consider `O=C(c1c2c(N3CCCC3)ncnc2n2ccccc12)N1CCOCC1`, for which the INHIBITION turned out to be 36.2%. With `CC(C)NC(=O)N1CCC2(CC1)Cc1ccccc1CN(C)C2=O`, the INHIBITION came out at -6.25%. Take `CCCN1C[C@@H]2CC[C@H]1CN(Cc1ccc(-n3cccn3)cc1)C2`: the INHIBITION was 49.5%.

Take `CN(C)C(=O)N1CC2(CCOCC2)c2cc(NC(=O)CCO)ccc21`: the INHIBITION was 45.2%.

For `Cc1ccc(C(=O)N2CCSCC2)cc1N1CCNC1=O`, the INHIBITION is recorded as 48.5%. Regarding `Cc1cc(C)c(CCNC(=O)CN2CCCN(C(N)=O)CC2)c(C)c1`, the INHIBITION amounted to 66.6%. With `CC(C)=CCN1CCOC(Cn2cccn2)C1` (stereo not given), the INHIBITION amounted to 19.5%. Then `COc1ccnc(CNc2nc(C)nc(C)c2C)c1`, with -27.6%. With `Cc1cccc(-n2ncc3c2CCCC3NCC(C)(C)CO)c1C` (stereo not given), the INHIBITION is given as 58.5%. As for `Cc1cccc(CN2CCOC(C)(C(=O)N3CCOCC3)C2)n1` (stereo not given), the INHIBITION was 59%. For `CC(Cn1cccn1)NC(=O)NCc1ccc(S(C)(=O)=O)cc1` (stereo not given), the INHIBITION turned out to be 19.5%. In the case of `O=C(Nc1ccccc1)[C@H]1C[C@H]2CN(S(=O)(=O)C3CC3)C[C@@H]1O2`, the INHIBITION was determined as 30.3%. `Cc1nnc(CSCc2ccc(OCC(F)(F)F)nc2)o1`: the INHIBITION stood at 56%.

As for `O=C(N[C@@H]1CN(c2ncccn2)C[C@@H]2CCCO[C@@H]21)c1cnccn1`, the INHIBITION was found to be 20.2%. For `COCCN(CCOC)Cc1nc2c(cnn2C)c(=O)[nH]1`, the INHIBITION amounted to 27.8%. Then `CN(C)CCN(Cc1ccsc1)C(=O)C1=NNC(=O)CC1`, with 49%; and `CCCc1nc(C(C)(C)NC(=O)C2CC(=O)N(C3CCCC3)C2)no1` (stereo not given), with -15.5%; and `COc1cc(CNc2cnn(CC(F)F)c2)ccc1O`, with 21.9%. For `CCn1c(CC2CCN(S(=O)(=O)Cc3ccccc3)CC2)nn(C)c1=O`, the INHIBITION was -28.1%.

On to `CC(=O)N1CCCn2nc(CNC(=O)N3CCCCC3)cc2C1`, for which the INHIBITION was 14.3%. Then `c1ccc(CCN2CCN(c3ncnc4[nH]ccc34)CC2)cc1`, with 33%; and `CC(C)(C)CNCC1(O)CCCN(Cc2ccccc2F)C1=O` (stereo not given), with 7.17%; and `O=C(Cc1cccs1)N1C[C@H]2CN(CC3CCCO3)CC[C@H]2C1` (stereo not given in full), with 30.3%. Turning to `CCc1nnc(C(C)N2CCCN(C(=O)OCC(C)C)CC2)o1` (stereo not given), the INHIBITION was 36.5%. Then `COc1ccc(CNC(C)c2ccccc2Cl)c(OC)c1OC` (stereo not given), with 48.3%.
